Among the data in PubChem BioAssay AID2284424 (EPA ToxCast) are outcome and AC50 values, retold here.

Molecules are shown by their SMILES. Activity calls are given as the source filed them. The calls were made as follows: active = hit-call score of the fitted dose curve at least 0.9, where 1 is the maximum; inactive = score below 0.9.

The subject of this test is SRY-box transcription factor 2 (SOX2) Protein Expression, SOX2 (gene 6657). Nature of the test: CCTE_Deisenroth_DEVTOX-GLR_Ecto_SOX2: CCTE's DevTox GLR-Ecto Assay Evaluation of SRY-box transcription factor 2 (SOX2) Protein Expression, Deisenroth Lab. The method, then:
CCTE_Deisenroth_DEVTOX-GLR_Ecto assay is a cell-based, multiplex-readout assay that uses RUES2-GLR, a human pluripotent cell line, with measurements taken at 48 hours after chemical dosing in a 384-well microplateCCTE_Deisenroth_DEVTOX-GLR_Ecto_SOX2 is 1 of 4 assay components calculated from the CCTE_Deisenroth_DEVTOX-GLR_Ecto assay and it measures an the percentage of cells in an ectoderm state. Using a type of inducible fluorescent protein reporter, gain-of-signal activity can be used to understand changes in gene expression with fluorescent microscopy. The percentage of SOX2+ cells are determined by calculating the number of SOX2+ cells divided by the cell count. To generalize the intended target to other relatable targets, this assay component is annotated to the transcription factor intended target family, where the subfamily is SRY-related HMG-box.Data from the assay component CCTE_Deisenroth_DEVTOX-GLR_Ecto_SOX2 was analyzed as 1 assay endpoint. The endpoint is the percent change in SOX2+ cell population relative to the 0.2% DMSO control in the CCTE_Deisenroth_DEVTOX-GLR_Ecto assay. Furthermore, this assay endpoint can be referred to as a primary readout, because this assay has produced multiple assay endpoints where this one serves as a measure of ectoderm differentiation.
All assay protocols are aligned to the DevTox GLR-Endo assay workflow. Cells are seeded into 384-well microplates for 24 hours prior to initiating differentiation in defined media for a total duration of 48 hours. A total of two chemical exposures are administered in 24-hour intervals during the 48-hour differentiation period. At the assay termination point, cells are fixed and stained with a fluorescent dye demarcating the nucleus. High-content imaging is used to acquire brightfield and fluorescent channel images across 5 fields per well. Cell identification and mean biomarker fluorescence intensities are calculated with image analysis software to determine the total cell counts for viability assessment and the biomarker expression frequency for each lineage-dependent assay. A typical experimental design tests a 10-point concentration series (1 nM - 200 uM) for 28 compounds in single technical replicate. Assay plate controls include non-differentiated pluripotent cells (baseline control), lineage-specific differentiated cells (differentiation control), and DMSO solvent exposed differentiated cells (solvent control). Experiments typically comprise a minimum of four experimental replicates (n=4).
Take `CCN(CC)CCNC(=O)c1c(C)[nH]c(/C=C2\C(=O)Nc3ccc(F)cc32)c1C`: the molecule was classed as inactive.

For the molecule `CC1=C(/C=C/C(C)=C/C=C/C(C)=C\C(=O)O)C(C)(C)CCC1`, the AC50 was 5.86 µM (active).

As for `CCCC(CCC)C(=O)O`, the result was inactive.

On to `CC/C(=C(/CC)c1ccc(O)cc1)c1ccc(O)cc1`, for which the molecule was classed as inactive.

Turning to `Nc1cccc2c1C(=O)N(C1CCC(=O)NC1=O)C2=O` (stereo unspecified), the result was inactive.

As for `O=c1[nH]cc(F)c(=O)[nH]1`, the AC50 is 9.11 µM (active).

Take `O=C1NC(=O)C(c2ccccc2)(c2ccccc2)N1`: the result was inactive.

With `O=C1CCC(N2C(=O)c3ccccc3C2=O)C(=O)N1` (stereo unspecified), the molecule was called inactive.

As to `CC(C)(c1ccc(O)cc1)c1ccc(O)cc1`, the call was inactive.

Take `CS(=O)(=O)OCCCCOS(C)(=O)=O`: the concentration at half-maximal activity (AC50) was 21 µM (active).

For `Nc1nc2ncc(CNc3ccc(C(=O)N[C@@H](CCC(=O)O)C(=O)O)cc3)nc2c(=O)[nH]1`, the result was inactive.

With `CC1(C)S[C@@H]2[C@H](NC(=O)Cc3ccccc3)C(=O)N2[C@H]1C(=O)O`, the result was inactive.

For `CC(=O)Nc1ccc(O)cc1`, the outcome was inactive.

For the molecule `CN(Cc1cnc2nc(N)nc(N)c2n1)c1ccc(C(=O)N[C@@H](CCC(=O)O)C(=O)O)cc1`, the concentration at half-maximal activity (AC50) was 0.106 µM (active).

As for `O=C1NS(=O)(=O)c2ccccc21`, the result was inactive.

For `CC1=C(/C=C/C(C)=C/C=C/C(C)=C/C(=O)O)C(C)(C)CCC1`, the half-maximal activity concentration (AC50) is 0.471 µM (active).
